Results on 63 compounds are retold here after PubChem BioAssay AID1259343 (VanderVen Lab, College of Veterinary Medicine, Cornell …, 2017).

Among all 6,200 compounds or so, about 2,900 (47%) were called active. Rule as the data show it: active = inhibition above about 50%; inactive = the rest. The set was probably picked from earlier hits. Some of the results follow.

The experiment is described as follows: Mycobacterium tuberculosis growth inhibition, primary screen (AID 1259343). Particulars: inhibition: at 10 µM, active compounds read high; outcome: 10 uM.
On to `CN(C(=O)CN1CCC(c2cc3ccccc3[nH]2)CC1)C1CC1`, for which the inhibition is -6.34% (inactive).

With `OC(c1ccccc1)C1CCN(c2cncc(Cl)n2)CC1` (stereo not drawn), the inhibition is 44.6% (inactive). With `CN(Cc1cnn(-c2ccc(F)cc2)c1)Cc1nc(CC2CC2)no1`, the inhibition is 23% (inactive). In the case of `O=C1NC(=S)SC1=Cc1ccccc1OCc1ccccc1`, the inhibition was 102% (active).

For `O=S1(=O)CCC(=NNc2ccc(Cl)cc2)c2cc(F)ccc21`, the inhibition was 45% (inactive). Turning to `O=C(NCc1ccccc1F)c1cccc(COCC(F)(F)C(F)F)c1`, the inhibition was 68.7% (active). In the case of `Cc1cc(OCC2CN(C(=O)Cc3ccc4c(c3)OCO4)CCO2)ccc1Cl` (stereo not drawn), the inhibition is 65.7% (active). Then `Cc1ccc(-c2cnc(C(O)c3ccc(Cl)c(F)c3)[nH]2)cc1` (stereo not drawn), with 42.2% (inactive); and `O=C(COc1ccc(F)cc1)N1CCOC(COc2cccc(C(F)(F)F)c2)C1` (stereo not drawn), with 15.7% (inactive); and `c1ccc(Oc2ccc3c(C4CC4)noc3n2)cc1`, with 72.8% (active). With `CCCN1C(=O)C(=Cc2ccc(OC)cc2OC)SC1=S`, the inhibition was 2.79% (inactive). For the compound `CC1(C)OC(=O)C(=CNc2ccc3ccccc3c2)C(=O)O1`, the inhibition is 20.6% (inactive). Then `N#CC(=Cc1cccc2ccccc12)c1ccccn1`, with 22.6% (inactive); and `COC(=O)CSc1ncnc2c1nnn2Cc1ccc(F)cc1`, with -38.1% (inactive); and `Fc1ccc(OCc2noc(-c3cccs3)n2)c(Br)c1`, with -15.9% (inactive). Then `O=C1c2ccccc2C(=O)c2c1oc1c3c(ccc21)OCN(C1CCCC1)C3`, with 99.5% (active). Regarding `Cc1cc(O)c(CN2CCOCC2)c2c1C(=O)/C(=C/c1cc3cc(Br)ccc3o1)O2`, the inhibition is 45.4% (inactive). As for `Cc1ccc(-c2ccsc2C(=O)NS(=O)(=O)N2CCCCC2)cc1`, the figure is 20.7% (inactive).

As to `Nc1nnc(SCC(=O)c2ccc(OCc3ccccc3)cc2)s1`, the inhibition was 86.1% (active). With `O=C(CSc1ncnc2sc3c(c12)CCC3)N1CCCC1`, the inhibition was 18.6% (inactive). `CC(C)Cc1noc(-c2ccc(-c3ccc(O)cc3)nc2)n1`: the inhibition was 23.2% (inactive). For the compound `CC(C)c1ccc(C2N=C(N)Nc3nc4ccccc4n32)cc1` (stereo not drawn), the inhibition was 13.8% (inactive).

As for `Cc1ccc(-c2nsc(C(=O)N3CCCC(C)C3)c2N)cc1` (stereo not drawn), the inhibition is 47.8% (inactive). Turning to `Cc1ccc(C(C)NC(=O)Nc2ccc(C#N)c(Cl)c2)o1` (stereo not drawn), the inhibition was 89.3% (active).

Consider `COc1ccc(-c2csc(NCc3ccco3)n2)cc1`, for which the inhibition was 70.6% (active). Regarding `O=C(O)c1cnc(/C=C/c2cccc(C(F)(F)F)c2)s1`, the inhibition is -17.4% (inactive).

Turning to `CN(C)CCCNc1ncnc2c1c(-c1ccccc1)cn2-c1ccc(Br)cc1`, the inhibition was 97.2% (active). Turning to `Cc1cc(NC(=O)C2CCC2)n(-c2ccc(C(F)(F)F)cn2)n1`, the inhibition was 79.6% (active).

In the case of `CN(Cc1ccc(Br)cc1)C(=O)Nc1ccc(F)c(F)c1F`, the inhibition was 44.5% (inactive). For the compound `COc1ccc(Cl)cc1NC(=O)c1ccc2c(c1)OCCCO2`, the inhibition was 29.1% (inactive). `CNc1nnc(SCc2sc3ccccc3c2Cl)s1`: the inhibition was 48.5% (inactive). For the compound `CN(C)C(CNC(=O)c1ccc(C(F)(F)F)cc1)c1c(F)cccc1Cl` (stereo not drawn), the inhibition was 8.7% (inactive). As for `CC(=O)c1cc(CN2CCC(C(=O)Nc3cccc(-c4cccc(F)c4)c3)CC2)cs1`, the inhibition is 91.3% (active). Turning to `C/C=C/C(=O)Nc1cc(C)nn1-c1nc(C)cc(=O)[nH]1`, the inhibition was 101% (active).

As for `Cc1cc(NC(=O)c2csc(-c3ccc(Cl)cc3)n2)n[nH]1`, the inhibition was 74.4% (active). `CC1(C)C2CCC1(C)C(NC(=O)COc1ccccc1Cl)C2` (stereo not drawn): the inhibition was 91.4% (active). Regarding `CCOc1ccc(NC(=O)COC(=O)c2ccc(Cl)cc2O)cc1`, the inhibition is 94.7% (active).

Consider `COc1ccc2c(c1)OCC(C(=O)C(C#N)c1nc3ccccc3o1)C2` (stereo not drawn), for which the inhibition is 99.3% (active).

In the case of `O=C1CCC(C(=O)Nc2ccc(F)c(-n3cccc3)c2)CN1` (stereo not drawn), the inhibition was 68.1% (active). Consider `S=c1[nH]nc(SCc2cccs2)s1`, for which the inhibition is 99.3% (active). As for `COc1cccc(CNC(=O)N(C)Cc2ccc(C(C)C)cc2)c1`, the figure is 85.7% (active); as for `CCCN(C)c1cc(Oc2ccc(C)cc2)ncn1`, 25.2% (inactive). In the case of `CN(Cc1cccc(Cn2cccn2)c1)Cc1cc(-c2ccccc2)no1`, the inhibition is 61.2% (active). On to `N#CC1(NC(=O)c2ccc(-c3nc(C4CC4)no3)cc2)CCSC1` (stereo not drawn), for which the inhibition was 80.6% (active). As to `CN(Cc1cccc2cnccc12)S(=O)(=O)NCc1ccccc1`, the inhibition is 20.2% (inactive). Then `O=S(=O)(c1ccc(Cl)s1)N1CCN(c2ccc(F)cc2)CC1`, with -6.71% (inactive); and `COc1ccc(OCCN(C)S(=O)(=O)c2ccc3c(c2)CCC3)cc1`, with 48% (inactive). In the case of `C=CCn1cnnc1SCC(=O)Nc1ccc(Br)c(C)c1`, the inhibition was 101% (active).

Turning to `OC(CN1CCCC1)Cn1c2ccc(Cl)cc2c2cc(Cl)ccc21` (stereo not drawn), the inhibition is -9.02% (inactive). `Clc1ccc(C2CC(c3ccc(Cl)cc3)n3nnnc3N2)cc1` (stereo not drawn): the inhibition is 66.5% (active). `CC(CCc1ccccc1)NC(=O)c1c(O)nc2sccn2c1=O` (stereo not drawn): the inhibition was 62.6% (active).

In the case of `Cc1ccc(C2CC2C(=O)NS(=O)(=O)c2ccc(F)cc2)s1` (stereo not drawn), the inhibition is -6% (inactive).

Regarding `c1ccc(CC[P+](c2ccccc2)(c2ccccc2)c2ccccc2)cc1`, the inhibition is 62.6% (active). As for `CC(Nc1cccc(OC(F)(F)F)c1)C(=O)Nc1cccnc1Cl` (stereo not drawn), the inhibition is -51.8% (inactive). In the case of `O=S(=O)(Nc1ccc(OC(F)F)c(Cl)c1)c1ccc(Cl)s1`, the inhibition was 79.2% (active). Then `Cc1cccc(OCCCn2c(=O)oc3ccc(C)cc32)c1`, with 79.4% (active); and `COc1ccc(-c2nc(C=CC(=O)N3CCCC4CCCCC43)cs2)cc1` (stereo not drawn), with 62.1% (active). Consider `O=C(O)c1cc(Br)c2ccccc2c1O`, for which the inhibition was 96% (active). In the case of `CC(C)(C)c1csc(NC(=O)CC2OCCc3ccsc32)n1` (stereo not drawn), the inhibition was 22.8% (inactive).

In the case of `COc1cccc(C=NNC(=O)c2cc(-c3ccc(Cl)s3)[nH]n2)c1`, the inhibition was 68% (active). On to `CN(Cc1ccc2nsnc2c1)Cc1nc(COc2ccccc2)no1`, for which the inhibition was 65.2% (active).

For the compound `N#Cc1ccc(NCc2cc(Br)ccc2F)cc1`, the inhibition was 88.5% (active). Consider `CN1N=C(c2ccc(F)c(F)c2)CSC1=NCc1ccccc1`, for which the inhibition was 18.9% (inactive).

For orientation: inhibition means the relative decrease from the control value, in per cent.
